bCat KO growth = beta-catenin-lacking colon tumor cell growth suppression; viability, % at 10 µM; HCT116 beta-catenin knockout viability, CellTiter-Glo, 60 h; stronger effect = lower value; 140,000 compounds, 1.5% hits;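 active means viability at or under a set limit, the compound median less 4 SD, cut at about 6% in these data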;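 further: 0% = Hyamine 1622 control at 20 µM and 100% = untreated cell control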
L major viab = Leishmania major promastigote growth inhibition. inhibition, % at 10 µM. 200,000 compounds, 9% hits. Leishmania major promastigotes, resazurin fluorescence viability. AID 1063; in the data active means inhibition above about 50%;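 further: promastigotes grown with compound for 44 hours at 28 °C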
Ins promoter up = MIN6 insulin promoter up-regulation; z-score at 5 µM; MIN6 insulin promoter-GFP reporter, high-content imaging; stronger effect = higher value; 190,000 compounds, 0.3% hits;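 active means z-score above 3 at 5 µM with at least 500 cells counted in the well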
Insulin prom inh = TRM-6 insulin promoter activity inhibition; TRM-6 cells (human fetal islet line), insulin promoter-eGFP reporter, imaging; reporter expression induced with tamoxifen; inhibition, % at 2 µM; 130,000 compounds, 0.9% hits; AID 1273;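 active means inhibition above the mean plus 3 SD, with well images judged a real hit on visual review, cut at about 60% in these data, passing the limit was not always enough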
PTEN del growth = growth suppressors of cells with PTEN tumor suppressor deletion; HCT116 PTEN-null viability, CellTiter-Glo, 60 h; stronger effect = lower value; viability, % at 10 µM; 140,000 compounds, 1.2% hits;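 active means viability at or below a set limit, 4 SD under the median of all tested compounds, cut at about 3.7% in these data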;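 further: PTEN knockout HCT116 line with beta catenin targeted HCT116 as companion control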
Autophagy mod = alters autophagy in cells; MEF GFP-LC3 puncta imaging; test concentration mostly 10 µM; 190,000 compounds, 0.98% hits; AID 463193; calls only at 10 µM (by protocol);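 active means percentage of spot-positive cells more than 3 SD above its plate mean, without a fluorescence outlier flag or 80% toxicity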;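 further: spot-positive cell cutoff set from DMSO-treated cells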
An asterisk follows results filed as active; i = inactive; ? = inconclusive; nt = no result shown; + = active, no number. Most compounds without a hit are left out; they make up all but 9.6% or so of the library.

SMILES	bCat KO growth	L major viab	Ins promoter up	Insulin prom inh	PTEN del growth	Autophagy mod
Cc1cc(C)n(CC(=O)O)n1	90	-2	nt	-28	100	i
CC(=O)N1CCN(CC(=O)Nc2sccc2C#N)CC1	nt	1	-0.37	nt	nt	i
Cc1cc(N2CCOCC2)nc2ccc(NC(=S)N3CCN(c4ccccc4)CC3)cc12	nt	4	-1	55	nt	i
O=C(COc1cccc(NC(=O)c2ccco2)c1)c1ccc(F)cc1	90	29	-0.14	10	110	i
COc1ccc(/C=N/N2CCOCC2)cc1COc1ccc(Cl)cc1	40	87*	-0.05	-19	43	i
C/C(=C\c1ccccc1)C(=O)c1c(C)cc(C)[nH]c1=O	nt	20	-0.81	-45	nt	i
CCOc1ccc(CN2CCN(Cc3cccn3-c3ncccn3)CC2CCO)cc1 (centres undefined)	nt	2	1.1	nt	nt	i
Cn1c(CNS(=O)(=O)c2ccc(Br)cc2)n[nH]c1=S	101	-5	-0.73	33	95	i
COc1ccc(-c2csc(NC(=O)c3cccc(S(=O)(=O)N4CCN(C)CC4)c3)n2)cc1	40	63*	-1.8	-37	62	i
CN(C)CCCN(C(=O)c1ccc(Br)s1)c1nc2cc3c(cc2s1)OCO3	nt	75*	-0.95	25	nt	i
Cn1c(N/N=C2\CCCc3ccccc32)nc2c1c(=O)n(Cc1ccc(F)cc1)c(=O)n2C	1.2*	17	-0.66	nt	1.2*	i
CC(C)C1C(c2ccccc2)N(C)C(c2ccccc2)CC1(O)c1ccccc1 (centres undefined)	26	40	-0.64	nt	25	i
CC(C)(C)n1nnnc1C(c1cccs1)N(Cc1cccnc1)Cc1ccco1 (centres undefined)	87	79*	-0.27	-29	94	i
CC1(C)Cc2c(sc3nc(SCC(=O)NCc4ccco4)n(-c4ccccc4)c(=O)c23)CS1	91	53*	nt	64	71	i
COc1ccc(-c2nc(C)ncc2N=Nc2ccccc2)cc1	97	9	nt	14	90	i
O=C(CNCC1CCCCC1)Nc1ccc(N2CCCCC2)cc1	nt	34	-0.1	nt	nt	i
CCc1ccc(N2C(=O)C3C4CCC(C4=C(C)C)C3C2=O)cc1 (centres undefined)	96	0	0	-48	91	i
CCOC(=O)c1c(N)nn(C(=O)C(C)C)c1-c1ccc(OC)cc1	111	12	0.27	79*	129	i
Cc1ccc2cc(C=C(C#N)C#N)c(N3CCCCC3)nc2c1	64	99*	0.29	0	38	i
C/C(=N/NC(=O)c1ccc(C)s1)c1cccc(NC(=O)COc2ccc(Cl)cc2Cl)c1	62	6	0.08	23	67	i
COc1ccc(-n2c(C)cc(/C=C3\SC(=S)N(Cc4ccco4)C3=O)c2C)cc1	81	68*	2.8	-245	83	+
COc1ccc(-c2nc3c4ccccc4[nH]c(=O)n3n2)cc1	92	37	-0.52	-6	82	i
CCCn1c(=NC(C)=O)c(C#N)cc2c(=O)n3cccc(C)c3nc21	nt	21	nt	36	nt	i
Nc1c2c(nc3sc4c(c13)CCCCC4)CCCCC2	58	63*	-2.5	12	62	i
CCOC(=O)c1c(C2COc3ccccc3O2)csc1NC(=O)c1ccccc1 (centres undefined)	0.8*	7	nt	nt	0.5*	i
SMILES	bCat KO growth	L major viab	Ins promoter up	Insulin prom inh	PTEN del growth	Autophagy mod
N#C/C(=C\c1cc2ccccc2nc1N1CCOCC1)C(=O)Nc1ccc(N2CCOCC2)cc1	95	3	-0.39	-10	86	i
O=S(=O)(c1ccc(-c2nnc(SCc3nnc(-c4ccccc4)o3)o2)cc1)N1CCCC1	86	100*	-1.2	7	89	i
CCc1nccn1-c1cc(C(C)(C)C)nc2c(-c3ccc(Cl)cc3)cnn12	54	7	-0.6	43	76	i
C/C=C(\C)C(=O)NCCN1C2=NC[C@@H](C)N2C[C@H]1Cc1ccc(O)cc1	nt	-2	0.41	nt	nt	i
CC(C)c1csc(CN2CCN(Cc3ccc(F)cc3)C(CCO)C2)n1 (centres undefined)	nt	81*	0.09	17	nt	i
CCc1cccc(NC(=O)Cn2c(=O)oc3cc(S(=O)(=O)N4CCOCC4)ccc32)c1	93	-6	0.28	nt	93	i
Cn1nnnc1SCC(=O)Nc1ccccc1[N+](=O)[O-]	100	-3	-0.59	0	100	i
C=CCn1c(SCCOc2ccc(OC)cc2)nnc1C(C)NC(=O)Cc1ccc(OC)cc1 (centres undefined)	86	-2	4.2*	-271	99	i
O=C(N/N=C/C(Br)=C/c1ccccc1)c1n[nH]c2c1CCC2	2.7*	98*	?	nt	1.7*	+
O=C(CSc1nnc(Cc2ccccc2)n1-c1ccc(Cl)cc1)N1CCOCC1	93	-3	nt	26	93	i
CCCc1cc(C(=O)Nc2nnc(C)s2)cs1	101	-5	-0.16	8	85	i
O=c1c2c(nc3c(-c4cccc5ccccc45)c[nH]n13)CCC2	79	-5	0.77	-33	75	i
CCn1c2ccccc2c2cc(NC(=O)CSc3nnc(-c4cccc(OC)c4)n3N)ccc21	24	17	0.01	-29	9	i
Cc1cc(N2CCN(c3ccccc3)CC2)n2ncnc2n1	nt	-5	-1.2	nt	nt	i
COC(=O)Nc1ccc(S(=O)(=O)N2CCCC(C(=O)N3CCCCCC3)C2)cc1 (centres undefined)	nt	6	-0.62	nt	nt	+
COc1ccccc1-n1cnnc1SCC(=O)N1CCN(S(=O)(=O)c2ccccc2)CC1	89	-6	-0.6	nt	86	i
CC1=NN(c2cccc(C(=O)O)c2)C(=O)/C1=C\C=C/c1ccccc1	nt	100*	0.24	-17	nt	i
CCN1CCN(c2ncnc3c2c(-c2ccccc2)cn3-c2ccc(F)cc2)CC1	nt	86*	nt	0	nt	+
CSCSC1=C(C#N)C(c2ccc(Cl)cc2)C(C(C)=O)=C(C)N1 (centres undefined)	46	65*	-0.66	-12	46	i
Cc1cc(CNC(=O)Cc2ccccc2)c2ccccc2n1	nt	2	-0.19	-40	nt	+
Cc1cc(C)c(C)c(S(=O)(=O)N2CCN(CC(=O)Nc3sccc3C#N)CC2)c1C	66	57*	-0.2	-48	73	i
Cc1ccc(C)c(NC(=O)Cn2nnc(-c3ccc(N4CCOCC4)cc3)n2)c1	nt	-7	-0.09	0	nt	+
CCCCC(=O)Nc1ccc(C(=O)NNC(=S)NC(=O)c2cccs2)cc1	41	62*	0.28	nt	44	i
CC(C)(C)C(=O)Nc1cc(S(=O)(=O)Nc2ccc(Cl)cc2)ccc1Cl	75	76*	0.4	0	69	i
C=CCN(CC=C)CCOc1ccccc1	102	54*	?	19	99	i
CCOC(=O)c1sc(=NC(=O)COc2ccc(Cl)cc2)n(C)c1C	nt	21	-0.78	nt	nt	+
CCC(C)NCCCCOc1ccc(Cl)cc1C (centres undefined)	69	97*	0.31	-14	69	i

From PubChem
